Common to all, as to assay: DAPPL (digital affinity profiling via proximity ligation, sequencing); 10 mM Tris-HCl pH 7.5, 50 mM NaCl, 1 mM DTT, 4% glycerol, room temperature, 30 min; GST-TFs on glutathione beads, 16-mer random dsDNA library, 0.1% formaldehyde crosslink after washing; high values mean tight binding
Holding throughout (settings): protein: recombinant; tags: N-terminal GST; dsDNA, one strand shown

One test deals with T1, ERG (Homo sapiens, UniProt P11308 1-479).
T1 sequence: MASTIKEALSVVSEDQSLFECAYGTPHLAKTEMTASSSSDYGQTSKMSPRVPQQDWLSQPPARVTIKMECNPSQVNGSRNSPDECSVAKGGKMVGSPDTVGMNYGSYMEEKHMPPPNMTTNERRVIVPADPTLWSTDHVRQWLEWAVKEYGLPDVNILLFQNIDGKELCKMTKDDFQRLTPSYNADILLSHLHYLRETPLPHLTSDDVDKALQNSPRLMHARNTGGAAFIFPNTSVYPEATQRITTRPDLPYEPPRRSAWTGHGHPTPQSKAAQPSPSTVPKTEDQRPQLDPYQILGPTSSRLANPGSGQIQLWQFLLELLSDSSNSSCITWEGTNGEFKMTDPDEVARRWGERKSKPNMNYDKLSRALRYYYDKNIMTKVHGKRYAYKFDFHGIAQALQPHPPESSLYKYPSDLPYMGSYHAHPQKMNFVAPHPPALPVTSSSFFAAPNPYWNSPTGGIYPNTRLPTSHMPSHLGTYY
The essentials:
(§1)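 Binding signal is given per hexamer as its read frequency for a factor divided by its frequency in the tag-only sample. GST-fused human transcription factors were expressed in yeast, captured on glutathione beads, barcoded with DNA and pooled with that sample, then incubated with 200 nmole of a 16-mer random double-stranded DNA library in Tris/NaCl/DTT/glycerol buffer for 30 min at room temperature. The pools were then washed, crosslinked, proximity-ligated, amplified by PCR and sequenced on an Illumina NextSeq500.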

A further test deals with T2, FEV (Homo sapiens, UniProt Q99581 1-238).
T2 sequence: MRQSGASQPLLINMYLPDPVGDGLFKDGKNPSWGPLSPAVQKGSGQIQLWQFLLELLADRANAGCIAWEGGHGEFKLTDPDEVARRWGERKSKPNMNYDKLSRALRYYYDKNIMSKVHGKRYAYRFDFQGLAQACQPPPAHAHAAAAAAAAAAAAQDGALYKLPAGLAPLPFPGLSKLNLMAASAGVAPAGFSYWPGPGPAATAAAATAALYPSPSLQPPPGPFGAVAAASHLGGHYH
In a few lines:
as §1

For the next test, the target named is ELF1 (Homo sapiens, UniProt P32519 1-619). In a few lines:
as §1

For the next test, the target named is ETV6 (Homo sapiens, UniProt P41212 1-452). The essentials:
as §1

A further test concerns the target SPIB (Homo sapiens, UniProt Q01892 1-262). In a few lines: as §1
The next test addresses T3, ETV3L (Homo sapiens, UniProt Q6ZN32 1-361).
T3 sequence: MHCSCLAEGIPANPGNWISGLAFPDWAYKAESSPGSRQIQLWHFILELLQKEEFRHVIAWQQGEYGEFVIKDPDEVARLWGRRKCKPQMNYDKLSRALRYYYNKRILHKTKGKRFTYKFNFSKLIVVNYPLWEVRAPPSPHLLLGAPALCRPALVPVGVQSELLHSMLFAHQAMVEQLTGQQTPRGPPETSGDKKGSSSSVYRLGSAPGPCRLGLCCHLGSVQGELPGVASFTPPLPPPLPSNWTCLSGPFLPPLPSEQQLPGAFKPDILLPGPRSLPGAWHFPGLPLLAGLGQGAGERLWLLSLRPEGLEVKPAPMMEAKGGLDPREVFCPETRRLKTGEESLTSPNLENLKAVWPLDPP
The essentials:
as §1

A further test concerns the target T4, ETS2 (Homo sapiens, UniProt P15036 1-469).
T4 sequence: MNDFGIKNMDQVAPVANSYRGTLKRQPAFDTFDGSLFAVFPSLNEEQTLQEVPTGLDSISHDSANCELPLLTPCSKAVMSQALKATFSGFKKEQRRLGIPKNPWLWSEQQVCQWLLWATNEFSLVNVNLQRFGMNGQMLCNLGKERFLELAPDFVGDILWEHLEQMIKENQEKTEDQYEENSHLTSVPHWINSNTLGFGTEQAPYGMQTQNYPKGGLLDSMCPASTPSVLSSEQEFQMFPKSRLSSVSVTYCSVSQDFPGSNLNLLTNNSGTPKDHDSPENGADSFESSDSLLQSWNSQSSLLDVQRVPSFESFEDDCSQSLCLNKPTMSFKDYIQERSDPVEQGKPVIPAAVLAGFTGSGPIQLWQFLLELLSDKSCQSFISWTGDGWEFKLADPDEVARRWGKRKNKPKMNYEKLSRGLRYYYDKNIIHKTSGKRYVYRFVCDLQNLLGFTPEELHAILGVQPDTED
In a few lines:
as §1

A further test addresses T5, ERF (Homo sapiens, UniProt P50548 1-548).
T5 sequence: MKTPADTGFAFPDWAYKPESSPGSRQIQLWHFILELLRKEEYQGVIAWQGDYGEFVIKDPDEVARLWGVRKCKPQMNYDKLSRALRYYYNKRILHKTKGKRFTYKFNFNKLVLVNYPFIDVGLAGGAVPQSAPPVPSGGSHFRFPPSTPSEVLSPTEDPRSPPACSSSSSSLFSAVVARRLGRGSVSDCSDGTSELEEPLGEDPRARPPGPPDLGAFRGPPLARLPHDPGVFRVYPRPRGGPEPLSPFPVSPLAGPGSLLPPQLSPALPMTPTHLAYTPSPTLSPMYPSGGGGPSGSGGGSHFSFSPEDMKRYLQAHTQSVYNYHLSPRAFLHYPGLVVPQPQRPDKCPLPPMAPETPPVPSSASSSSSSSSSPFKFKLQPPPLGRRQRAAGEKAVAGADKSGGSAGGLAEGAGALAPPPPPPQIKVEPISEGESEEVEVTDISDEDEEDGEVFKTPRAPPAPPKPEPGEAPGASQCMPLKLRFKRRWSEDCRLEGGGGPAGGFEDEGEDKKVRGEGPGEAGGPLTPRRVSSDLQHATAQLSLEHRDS
The essentials: as §1

A further test addresses T6, ETV3 (Homo sapiens, UniProt P41162-2 1-143).
T6 sequence: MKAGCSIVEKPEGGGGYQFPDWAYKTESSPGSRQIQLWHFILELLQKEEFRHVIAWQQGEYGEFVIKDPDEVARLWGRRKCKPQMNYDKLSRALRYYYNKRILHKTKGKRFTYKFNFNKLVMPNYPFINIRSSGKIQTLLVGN
In a few lines: as §1

A further test has as its target T7, SPDEF (Homo sapiens, UniProt O95238 1-335).
T7 sequence: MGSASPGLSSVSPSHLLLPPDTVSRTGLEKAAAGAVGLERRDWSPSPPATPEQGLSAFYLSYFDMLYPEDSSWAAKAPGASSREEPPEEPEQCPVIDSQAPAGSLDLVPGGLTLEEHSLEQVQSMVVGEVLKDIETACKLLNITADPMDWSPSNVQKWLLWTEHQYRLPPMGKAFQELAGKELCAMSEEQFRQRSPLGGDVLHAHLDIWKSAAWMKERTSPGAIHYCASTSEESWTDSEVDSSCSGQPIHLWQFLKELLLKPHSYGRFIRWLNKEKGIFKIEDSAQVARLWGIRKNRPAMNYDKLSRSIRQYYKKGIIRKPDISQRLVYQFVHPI
In a few lines:
as §1

A further test has as its target T8, GABPA (Homo sapiens, UniProt Q06546 1-454).
T8 sequence: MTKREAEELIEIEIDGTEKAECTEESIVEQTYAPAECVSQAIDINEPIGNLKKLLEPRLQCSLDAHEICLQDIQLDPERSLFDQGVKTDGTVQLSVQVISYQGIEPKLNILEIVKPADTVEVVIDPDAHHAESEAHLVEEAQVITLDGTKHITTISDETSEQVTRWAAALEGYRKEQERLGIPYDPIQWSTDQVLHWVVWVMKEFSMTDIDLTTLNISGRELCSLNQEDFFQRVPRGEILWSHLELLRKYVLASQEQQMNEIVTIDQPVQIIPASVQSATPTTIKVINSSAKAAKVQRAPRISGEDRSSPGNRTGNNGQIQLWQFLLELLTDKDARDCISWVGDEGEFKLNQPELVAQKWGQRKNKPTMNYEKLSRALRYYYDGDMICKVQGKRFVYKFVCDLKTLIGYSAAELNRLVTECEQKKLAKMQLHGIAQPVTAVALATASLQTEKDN
In a few lines: as §1

A further test concerns the target T9, ETV7 (Homo sapiens, UniProt Q9Y603 1-341).
T9 sequence: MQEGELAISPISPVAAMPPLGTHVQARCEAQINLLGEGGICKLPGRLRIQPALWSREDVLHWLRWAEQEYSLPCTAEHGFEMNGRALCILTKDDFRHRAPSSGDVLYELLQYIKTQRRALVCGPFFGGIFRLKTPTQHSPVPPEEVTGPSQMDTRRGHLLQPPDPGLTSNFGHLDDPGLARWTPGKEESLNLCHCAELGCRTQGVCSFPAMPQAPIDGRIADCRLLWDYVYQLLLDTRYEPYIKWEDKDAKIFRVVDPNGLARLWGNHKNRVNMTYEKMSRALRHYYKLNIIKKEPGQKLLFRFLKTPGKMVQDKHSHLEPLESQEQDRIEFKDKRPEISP
In a few lines: as §1

Chain of ETV6 (P41212 whole entry): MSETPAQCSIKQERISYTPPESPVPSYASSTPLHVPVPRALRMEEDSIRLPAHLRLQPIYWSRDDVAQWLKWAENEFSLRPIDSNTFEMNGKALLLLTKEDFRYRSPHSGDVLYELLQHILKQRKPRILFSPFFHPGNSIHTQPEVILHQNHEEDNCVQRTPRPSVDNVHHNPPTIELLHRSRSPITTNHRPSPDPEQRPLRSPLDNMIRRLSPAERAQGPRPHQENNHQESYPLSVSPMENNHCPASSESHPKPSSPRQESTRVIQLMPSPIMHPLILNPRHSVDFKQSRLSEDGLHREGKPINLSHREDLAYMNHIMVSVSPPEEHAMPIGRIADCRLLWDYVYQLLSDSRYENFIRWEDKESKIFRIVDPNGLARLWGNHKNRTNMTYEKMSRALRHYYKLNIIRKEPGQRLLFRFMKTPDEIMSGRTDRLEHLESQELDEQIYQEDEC
Chain of SPIB (Q01892 whole entry): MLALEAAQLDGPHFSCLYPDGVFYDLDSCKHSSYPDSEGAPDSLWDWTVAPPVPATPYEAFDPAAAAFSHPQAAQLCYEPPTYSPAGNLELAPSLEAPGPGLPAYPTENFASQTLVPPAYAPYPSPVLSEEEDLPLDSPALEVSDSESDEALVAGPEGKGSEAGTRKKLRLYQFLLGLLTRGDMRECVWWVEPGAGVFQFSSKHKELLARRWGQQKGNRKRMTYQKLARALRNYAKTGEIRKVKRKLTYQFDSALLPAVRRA
Chain of ELF1 (P32519 whole entry): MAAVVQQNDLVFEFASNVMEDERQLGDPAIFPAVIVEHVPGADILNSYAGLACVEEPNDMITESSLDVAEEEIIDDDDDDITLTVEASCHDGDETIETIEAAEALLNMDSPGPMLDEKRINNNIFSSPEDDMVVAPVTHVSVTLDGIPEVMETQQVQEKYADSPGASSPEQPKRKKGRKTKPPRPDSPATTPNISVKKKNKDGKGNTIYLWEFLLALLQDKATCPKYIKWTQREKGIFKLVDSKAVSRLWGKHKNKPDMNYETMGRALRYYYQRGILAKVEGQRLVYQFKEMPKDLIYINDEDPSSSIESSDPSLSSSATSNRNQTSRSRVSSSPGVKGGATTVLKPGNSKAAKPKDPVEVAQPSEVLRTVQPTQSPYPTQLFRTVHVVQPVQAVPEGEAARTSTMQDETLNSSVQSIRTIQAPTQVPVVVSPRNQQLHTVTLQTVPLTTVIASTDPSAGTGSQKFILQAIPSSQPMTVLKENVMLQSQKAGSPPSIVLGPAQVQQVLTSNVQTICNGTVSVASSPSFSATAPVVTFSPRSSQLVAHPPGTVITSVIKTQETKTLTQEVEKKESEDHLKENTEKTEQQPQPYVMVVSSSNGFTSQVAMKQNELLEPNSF

Take AGGATA: the binding signal with ERG is 1.06 fold enrichment (6-mer frequency, TF over GST control); with FEV, 1.01 fold enrichment (6-mer frequency, TF over GST control).

Take TGTCGC: the binding signal with ELF1 was 1.04 fold enrichment (6-mer frequency, TF over GST control); with FEV, 1.02 fold enrichment (6-mer frequency, TF over GST control); in the test with ETV6, 1.01 fold enrichment (6-mer frequency, TF over GST control).

For CCAAAG, the binding signal with SPIB is 1.01 fold enrichment (6-mer frequency, TF over GST control).

Consider TGACAG, for which, in the test with ETV3L, the binding signal is 1 fold enrichment (6-mer frequency, TF over GST control).

CGCGGA: the binding signal with ETS2 is 1 fold enrichment (6-mer frequency, TF over GST control).

For AGTACG, in the test with ETV6, the binding signal was 1.03 fold enrichment (6-mer frequency, TF over GST control).

Take TTGGAC: the binding signal with ERF was 1.02 fold enrichment (6-mer frequency, TF over GST control); in the test with ETV3, 1.01 fold enrichment (6-mer frequency, TF over GST control).

CCGGGC: the binding signal with SPDEF was 1.05 fold enrichment (6-mer frequency, TF over GST control).

Regarding CGCCGT, the binding signal with GABPA was 1.01 fold enrichment (6-mer frequency, TF over GST control).

With GACGAT, the binding signal in the test with ERF was 1.02 fold enrichment (6-mer frequency, TF over GST control); in the test with ETV7, 1 fold enrichment (6-mer frequency, TF over GST control).

Source of the values: article PMC7862700, “An all-to-all approach to the identification of sequence-specific readers for epigenetic DNA modifications on cytosine”.
